Source: PubChem BioAssay
TLR4-MyD88 BLA = blocks binding of human TLR4 to MyD88 | O00206+Q99836 | HeLa CL3-4 TLR4/MyD88 BLA complementation, FRET ratio | inhibition, % at 8.4 µM | actives 0.18% (n = 200,000) | AID 861; in the data active = inhibition above about 25%;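 note: 0% = vehicle and 100% = reference inhibitor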
Target sequence (O00206 whole entry, looked up): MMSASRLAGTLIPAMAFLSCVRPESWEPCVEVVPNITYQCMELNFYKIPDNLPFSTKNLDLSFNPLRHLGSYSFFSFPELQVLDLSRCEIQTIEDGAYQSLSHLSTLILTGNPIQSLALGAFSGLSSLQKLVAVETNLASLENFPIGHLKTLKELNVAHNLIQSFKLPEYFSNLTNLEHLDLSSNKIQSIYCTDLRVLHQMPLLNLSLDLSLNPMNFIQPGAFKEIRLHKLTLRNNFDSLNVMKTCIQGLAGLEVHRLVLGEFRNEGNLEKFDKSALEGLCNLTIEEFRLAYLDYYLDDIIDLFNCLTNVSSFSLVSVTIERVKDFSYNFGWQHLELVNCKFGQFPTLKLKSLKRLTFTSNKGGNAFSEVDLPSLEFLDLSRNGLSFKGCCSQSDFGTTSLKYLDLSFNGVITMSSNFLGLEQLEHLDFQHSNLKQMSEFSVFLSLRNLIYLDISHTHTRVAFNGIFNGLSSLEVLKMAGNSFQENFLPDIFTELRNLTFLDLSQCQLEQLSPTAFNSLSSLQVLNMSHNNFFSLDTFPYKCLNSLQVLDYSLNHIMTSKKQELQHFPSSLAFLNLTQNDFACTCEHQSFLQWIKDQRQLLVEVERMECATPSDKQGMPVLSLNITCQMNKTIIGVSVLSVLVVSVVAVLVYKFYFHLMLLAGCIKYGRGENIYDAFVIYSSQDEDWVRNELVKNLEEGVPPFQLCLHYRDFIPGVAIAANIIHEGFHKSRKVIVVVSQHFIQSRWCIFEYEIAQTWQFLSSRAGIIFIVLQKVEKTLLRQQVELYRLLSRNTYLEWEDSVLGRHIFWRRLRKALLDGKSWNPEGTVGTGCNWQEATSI
Target sequence (Q99836 whole entry, looked up): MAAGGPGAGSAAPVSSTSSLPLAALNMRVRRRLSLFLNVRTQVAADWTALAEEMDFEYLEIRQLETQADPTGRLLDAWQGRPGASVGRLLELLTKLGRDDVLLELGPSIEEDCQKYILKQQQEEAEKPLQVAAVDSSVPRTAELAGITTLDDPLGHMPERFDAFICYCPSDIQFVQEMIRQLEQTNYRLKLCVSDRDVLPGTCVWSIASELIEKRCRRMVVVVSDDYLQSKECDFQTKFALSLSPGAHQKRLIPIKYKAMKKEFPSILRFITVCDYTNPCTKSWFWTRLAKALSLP
TLR9-MyD88 block = inhibitors of human TLR9-MyD88 binding | inhibition, % at 4.98 µM | AID 504734 | CHO BLA complementation TLR9-MyD88, CCF4 FRET ratio | actives 0.21% (n = 340,000) | Q9NR96+Q99836;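 active = inhibition above the mean over all tested compounds plus 3 SD, cut at about 21% in these data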;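 note: 0% = DMSO only wells and 100% = clavulanate BLA inhibitor control wells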
NOD2-RIPK2 inh = inhibitors of human NOD2-RIPK2 interaction; CHO BLA complementation NOD2-RIPK2, CCF4 ratio; inhibition, % at 4.98 µM; actives 0.38% (n = 360,000); in the data active = inhibition above about 21%;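 note: 0% = vehicle only and 100% = reference blocker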
ABHD5 PLIN5 PPI = blocks binding of human ABHD5 to perilipin-5; Q00G26+Q8WTS1; Split G. princeps luciferase complementation, luminescence, 4 h; inhibition, % at 4 µM; actives 0.78% (n = 360,000);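 active = inhibition above the mean inhibition across every tested compound plus 3 SD, cut at about 22% in these data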;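 note: 0% = DMSO only wells and the 100% control is not disclosed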
m5-HT2A agonist = agonists of mouse serotonin 5-HT2A receptor (HTR2A); P35363; CHO-K1 mHTR2A beta-arrestin complementation, luminescence; percent of 30 µM serotonin response; activation, % at 7.6 µM; actives 0.66% (n = 360,000); AID 624169;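 active = activation above a run cutoff, the mean activation of all tested compounds plus 3 SD, cut at about 14% in these data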;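 note: 0% = plate median of compound wells and 100% = 30 µM serotonin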
CRFR2-BP antag = antagonists of CRF-binding protein/CRF-R2 receptor complex | actives 0.59% (n = 350,000) | inhibition, % at 11.8 µM | HEK293 CRF-R2/CRF-BP, CRF-induced calcium fluorescence;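 active = inhibition of the ligand-induced calcium signal above about 50% at the single tested concentration, limit read from the data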
MOR ag counter = OPRM1 agonism in mouse HTR2A counterscreen; shares compounds with m5-HT2A agonist; U2OS OPRM1 beta-arrestin PathHunter, luminescence; DMSO 0%, DAMGO 9.3 µM 100%; activation, % at 9.3 µM; actives 5.3% (n = 2,300); AID 624380;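 active = mean activation above the mean of DMSO-only wells plus 3 SD, cut at about 0.5% in these data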
m5-HT2A ag conf = confirmation of mouse HTR2A serotonin receptor agonists | activation, % at 7.6 µM | CHO-K1 PathHunter beta-arrestin recruitment, luminescence; DMSO 0%, 30 µM serotonin 100% | actives 19% (n = 2,300) | shares compounds with m5-HT2A agonist;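 active = mean activation across triplicates above the hit threshold derived in the original primary screen, cut at about 15% in these data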
* = called active by the depositor; · = no result shown. Hits are enriched below; roughly 2.4% of the tested compounds scored in any of these assays.

SMILES | TLR4-MyD88 BLA | TLR9-MyD88 block | NOD2-RIPK2 inh | ABHD5 PLIN5 PPI | m5-HT2A agonist | CRFR2-BP antag | MOR ag counter | m5-HT2A ag conf
CCOC(=O)Cn1c(=O)n(Cc2ccc(C)cc2)c(=O)c2cccnc21 | · | -4 | 3 | -10 | 50* | 15 | -1 | -3
O=[N+]([O-])c1cccc(-c2cc3ccccc3[nH]2)c1 | · | 12 | 2 | -10 | -7 | 2 | · | ·
O=C(O)CCC(=O)Nc1sc2c(c1C(=O)Nc1cccc3ccccc13)CCCCC2 | -8 | -5 | 0 | -18 | 4 | -43 | · | ·
O=C(CCc1n[nH]c(=O)[nH]c1=O)N1CCCCC1 | 7 | -11 | -8 | -4 | 16* | 22 | 0 | -1
Cc1ccc(-c2nc3ccc(C)cn3c2Cc2ccsc2)cc1 | · | · | 9 | 4 | -5 | · | · | ·
CC12CCC(C(=O)Nc3cccc(NC(=O)C45CCC(C)(C(=O)O4)C5(C)C)n3)(OC1=O)C2(C)C | -7 | 10 | -8 | -3 | -5 | -4 | · | ·
CCn1c(N2CCN(Cc3ccc([N+](=O)[O-])cc3)CC2)nc2ccccc21 | · | 3 | -4 | -1 | 0 | 27 | · | ·
O=NN(Cc1cccnc1)C(=O)NC1CCCCC1 | · | · | -3 | 7 | -8 | · | · | ·
CCn1ccnc1CN(C)C(=O)C1CCC(=O)N(Cc2cccc(C(F)(F)F)c2)C1 (stereo not given) | · | 13 | -3 | -3 | 15* | 1 | -1 | -4
C=CCn1c(N)c(C(=O)Nc2cccc(C)c2)c2nc3ccccc3nc21 | -14 | -3 | -7 | -4 | 20* | -78 | 0 | 1
CCC1(c2ccccc2)NC(=O)N(CC(=O)N(C)CC(=O)Nc2cccc(OC)c2)C1=O (stereo not given) | · | -1 | 4 | 7 | 15* | -2 | 0 | 3
C=CCn1c(SCC(=O)NCC(=O)OCC)nnc1-c1cccc(OC)c1 | -15 | 9 | 4 | 9 | 20* | 6 | -1 | -3
CCN(CC)C(=O)c1ccc(-c2nnc(Nc3ccc(C(=O)NC)cc3)c3ccccc23)cc1 | · | -1 | 3 | 1 | 14* | 17 | -1 | -5
CN(Cc1ccc(Cl)cc1)C(=O)c1[nH]c(C(F)(F)F)nc1-c1ccccc1 | · | · | -12 | 0 | -6 | · | · | ·
COc1ccc2c(c1)c(=O)oc1cc(OCC(=O)NC3CC3)ccc12 | -9 | 1 | -5 | -4 | 15* | -10 | 0 | -4
O=[N+]([O-])c1cccc2cnccc12 | · | 5 | -8 | -1 | 15* | 3 | 0 | 1
CN(CC(=O)Nc1ccc(F)cc1)CC(=O)Nc1ccc(F)c(F)c1F | -15 | 2 | -6 | 5 | 4 | 5 | · | ·
CC(C)[C@H](NC(=O)c1ccco1)C(=O)Nc1ccc(N2CCCCCC2)cc1 | · | -2 | 3 | -1 | 7 | -5 | · | ·
CCOc1ccc(C(=O)Nc2c3c(nn2-c2ccc(C)cc2)CS(=O)C3)cc1OCC (stereo not given) | -11 | 4 | -9 | -3 | 7 | -1 | · | ·
O=C1NC[C@H](CCCCN2C[C@H](Cc3ccccc3)N(CCC3CCCCC3)C(=O)C2=O)N(CCc2ccc(O)cc2)C1=O | · | · | -6 | 12 | 4 | · | · | ·
OCCNc1nc(Nc2ccccc2C(F)(F)F)nc(N2CCCC2)n1 | · | 12 | -5 | -3 | 17* | 4 | -1 | -3
CC(C)Cn1c(N)c(C(=O)CSc2ncccn2)c(=O)n(C)c1=O | · | 7 | -3 | 4 | 2 | -5 | · | ·
CC1CCN(c2ccc3c(c2)S(=O)(=O)c2cccc(C(=O)NC[C@@H]4CCCO4)c2C3=O)CC1 | · | -1 | 14 | 5 | 8 | -4 | · | ·
CCn1c2ccccc2c2cc(NC(C)=O)ccc21 | -1 | 4 | -11 | -1 | -2 | 7 | · | ·
CCOc1ccccc1C1C(C(=O)Nc2ccccc2OC)=C(C)Nc2nc(CCCO)nn21 (stereo not given) | · | 3 | -10 | -7 | 30* | 8 | -1 | -3
SMILES | TLR4-MyD88 BLA | TLR9-MyD88 block | NOD2-RIPK2 inh | ABHD5 PLIN5 PPI | m5-HT2A agonist | CRFR2-BP antag | MOR ag counter | m5-HT2A ag conf
CCc1nn(CC(=O)NCCc2ccc(S(N)(=O)=O)cc2)c(=O)c2cc3sccc3n12 | · | 3 | -4 | -2 | 27* | -1 | -1 | -2
O=C1/C(=C/c2ccco2)CCc2ccccc21 | -7 | 4 | -5 | -2 | -1 | 1 | · | ·
O=C1Nc2ccccc2-n2nnnc2C1N1CCN(C(=O)c2ccco2)CC1 (stereo not given) | · | · | -8 | 4 | 20* | · | -1 | -5
CCc1nc2ccc(C(=O)N3CCN(S(=O)(=O)CC)CC3)cn2c1N(C)Cc1cccs1 | · | · | 0 | 2 | 17* | · | -1 | -4
CC(C)NC(=O)N(C)C[C@H]1OCCCC[C@@H](C)Oc2ccc(N(C)C)cc2C(=O)N([C@H](C)CO)C[C@@H]1C | · | · | -7 | -3 | 1 | · | · | ·
COCCCn1cc(CN2CC(N3CCN(C4CCN(C)CC4)CC3)CS2(=O)=O)nn1 (stereo not given) | · | · | -15 | 0 | 5 | · | · | ·
CCC1=C(OC(=O)N(CC)CC)N2C(=O)OC(=NCC3CC3)[C@]2(Cc2ccccc2)[C@H]2C1=CC[C@H]1C(=O)N(CC)C(=O)[C@H]12 | · | -1 | -2 | -7 | 18* | 7 | 0.9* | 4
Cc1ccc(S(=O)(=O)N2CCC(C(=O)N3CCC3)CC2)cc1 | · | -6 | -5 | 12 | 17* | 14 | -1 | 2
CCOc1ccc(CCNC(=O)c2cccc(NC3=NC4CS(=O)(=O)CC4S3)c2)cc1 (stereo not given) | · | 5 | 9 | 7 | 18* | 8 | -1 | -4
Cc1[nH]c(=O)nc(SCc2ccc(Cl)c(Cl)c2)c1C#N | · | -7 | 12 | -4 | 15* | 37 | 0.8* | 2
C[C@H]1CN([C@@H](C)CO)C(=O)CCCn2cc(nn2)CO[C@@H]1CN(C)C(=O)Cc1ccccc1 | · | -2 | -7 | 7 | 8 | -6 | · | ·
CCn1cc(CN2CCN(Cc3ccsc3)C(CCO)C2)cn1 (stereo not given) | 3 | 5 | -12 | 4 | 15* | 14 | 0 | 5
Cc1ccc(S(=O)(=O)Nc2c(C)n(C)n(-c3ccccc3)c2=O)cc1C(=O)OCC(=O)N1CCCC(C)C1 (stereo not given) | 1 | -10 | 7 | -2 | 16* | 3 | -1 | 1
CN1OC[C@@H]2CN(Cc3cc(Cl)cc(Cl)c3)[C@H](c3cccc(Oc4ccccc4)c3)C[C@@H]21 | · | 2 | 1 | -5 | 15* | 9 | -1 | -3
CC(C)(C)c1ccc(Cc2n[nH]c(=S)[nH]c2=O)cc1 | · | -7 | -9 | 3 | 15* | 4 | -1 | -4
S=C(NC1CCCCC1)N1CCN(Cc2ccccc2Cl)CC1 | -7 | 3 | 3 | 2 | 17* | -13 | 0 | 1
O=[N+]([O-])c1ccc(OCC(O)CN2CCN(c3ccccc3F)CC2)cc1 (stereo not given) | -10 | 9 | -2 | -1 | 20* | 21 | -1 | 46*
CCOc1ccccc1N1CCN(Cc2ccc(Br)s2)CC1 | 6 | 2 | -14 | -10 | 48* | -11 | 0 | 26*
